Here are results for ten molecules from PubChem BioAssay (NCI).

Values joined by “and” are separate entries in the source; they are usually repeats but may differ in a detail not shown here. Equal values may be shown once. This is part of a sample that, as a whole, favours compounds with a hit. Of some 83,000 tested, about 20% had one in any assay.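 Treatment: one concentration, 48 hours, 96-well format. Scoring: percent growth, with anything below 10 considered active.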 Values without a mark were called inactive. Active and inactive are the calls of the source.

Test systems include HT29 colon; U251 CNS; SK-MEL-5 melanoma; UACC-62 melanoma; LOX IMVI melanoma; SK-MEL-2 melanoma; EKVX NSCLC; SN12C renal; TK-10 renal; ACHN renal; CAKI-1 renal; A498 renal; HL-60(TB) leukemia; SNB-75 CNS; PC-3 prostate; SNB-19 CNS; SK-MEL-28 melanoma; UO-31 renal; CCRF-CEM leukemia.
Holding throughout (test): NCI-60 one-dose screen, 48 h (100 = growth as untreated, 0 = no growth, -100 = all killed)
What all share (conditions): 10 µM unless noted

`COc1c(O)cc2c(c1OC)-c1ccc(SC)c(=O)cc1C(NC(C)=O)CC2` (centres undefined): the growth in the test on HT29 colon is -18.9% (active); in the test on U251 CNS, 5.68% (active); in the test on SK-MEL-5 melanoma, -28.2% (active); in the test on UACC-62 melanoma, 18.6%; with LOX IMVI melanoma, 15.4%; in the test on SK-MEL-2 melanoma it was 59.8%. For the same molecule, the growth in the test on EKVX NSCLC is 41.9%; with SN12C renal, 48.7%; in the test on TK-10 renal, 48.7%; in the test with ACHN renal, 3.04% (active); in the test on CAKI-1 renal, 19.3%; in the test on A498 renal, 7.2% (active). Further, in the test on HL-60(TB) leukemia, the growth was -32.6% (active).
Take `O=S1(=O)OCCO1`: the growth is 107% in the test on HT29 colon; 90.5% with SNB-75 CNS; 105% with U251 CNS; 99.9% in the test on PC-3 prostate; 101% in the test on SK-MEL-5 melanoma; 87.4% with UACC-62 melanoma. Moreover, the growth was 92.3% in the test on LOX IMVI melanoma; 113% in the test on SK-MEL-2 melanoma; 100% in the test with EKVX NSCLC; 93.3% with SN12C renal; 98.5% in the test with TK-10 renal; 99.2% with ACHN renal. For the same molecule, the growth is 89.5% with CAKI-1 renal and 98.6% in the test with HL-60(TB) leukemia.
For `Nc1cccnc1`, the growth in the test on HT29 colon was 103%; with SNB-19 CNS it was 109%; in the test on U251 CNS it was 103%; with PC-3 prostate, 97.9%; in the test on SK-MEL-5 melanoma, 112%; with UACC-62 melanoma, 109%. Further, the growth in the test on LOX IMVI melanoma is 104%; with SK-MEL-28 melanoma it was 117%; in the test on EKVX NSCLC, 115%; in the test on SN12C renal, 102%; in the test with UO-31 renal, 107%; with TK-10 renal, 102%. Besides, the growth is 113% in the test on ACHN renal, 104% in the test on CAKI-1 renal, 106% in the test with HL-60(TB) leukemia and 98.7% with CCRF-CEM leukemia.
On to `C=C1C(=O)OC2/C=C(\C)CC/C=C(/C)CC(OC(=O)/C(=C/CO)CO)C12` (centres undefined), for which the growth with UACC-62 melanoma was -89.6% [100 µM] (active) and -100% [100 µM] (active); with TK-10 renal it was -78.7% [100 µM] (active) and -88.5% [100 µM] (active).
As for `O=[N+]([O-])c1ccc(OCc2ccc(S(=O)(=O)F)c(Cl)c2)c(Cl)c1`, the growth with HT29 colon was 99.2%; in the test with SNB-75 CNS, 92.8%; with U251 CNS it was 107%; in the test on PC-3 prostate it was 91.4%; in the test on SK-MEL-5 melanoma it was 99.6%; in the test on UACC-62 melanoma it was 92.6%. For the same molecule, the growth is 93% in the test on LOX IMVI melanoma; 119% in the test on SK-MEL-28 melanoma; 88.7% with SK-MEL-2 melanoma; 112% in the test on EKVX NSCLC; 97.7% in the test with SN12C renal; 102% in the test with TK-10 renal. In addition, the growth in the test on ACHN renal was 92.7%; in the test on CAKI-1 renal, 102%; in the test on A498 renal, 95.6%; in the test with HL-60(TB) leukemia it was 88.9%; with CCRF-CEM leukemia, 87.9%.
In the case of `CC1(C)CN=C(NN=C(/C=C/c2ccc(C(F)(F)F)cc2)/C=C/c2ccc(C(F)(F)F)cc2)NC1`, the growth was -83.2% (active) in the test with HT29 colon; -88.6% (active) with SNB-75 CNS; 24.7% with PC-3 prostate; -83.8% (active) in the test with UACC-62 melanoma; -90.9% (active) in the test on SK-MEL-28 melanoma; -74.3% (active) with SN12C renal. In addition, the growth with UO-31 renal was 8.51% (active); in the test with TK-10 renal, -17.9% (active); in the test with ACHN renal it was -84.2% (active); with CAKI-1 renal, -76.9% (active); in the test on A498 renal, 2.54% (active); in the test with HL-60(TB) leukemia, -59.7% (active). Moreover, in the test on CCRF-CEM leukemia, the growth was -24.9% (active).
Consider `COc1ccc(C(C#N)C(C)=O)cc1` (centres undefined), for which the growth is 88.7% in the test with HT29 colon; 82.1% in the test with SNB-75 CNS; 106% in the test with U251 CNS; 103% in the test on PC-3 prostate; 102% in the test with SK-MEL-5 melanoma; 97.6% in the test on UACC-62 melanoma. In addition, the growth is 98.1% in the test with LOX IMVI melanoma; 115% with SK-MEL-28 melanoma; 103% in the test on SK-MEL-2 melanoma; 108% in the test with EKVX NSCLC; 102% in the test on SN12C renal; 90.4% in the test on UO-31 renal. The growth in the test on TK-10 renal was 96.8%; with ACHN renal, 99.8%; in the test with CAKI-1 renal, 95.3%; in the test on A498 renal, 96.8%; in the test on HL-60(TB) leukemia, 110%; with CCRF-CEM leukemia, 98.6%.
For `NNC(=S)N/N=C(\C(=O)Nc1cccc(O)c1)C1C(=O)NC(=S)NC1=O`, the growth with UACC-62 melanoma is 90.4% [100 µM] and 91% [100 µM]; with TK-10 renal it was 132% [100 µM] and 93% [100 µM].
Consider `C[C@]12CC[C@H]3[C@@H](CC=C4c5nc(N)sc5CC[C@@]43C)[C@@H]1CC[C@@H]2O`, for which the growth is 95.5% with HT29 colon; 89.9% with SNB-75 CNS; 99.2% in the test on SNB-19 CNS; 97.4% in the test with U251 CNS; 98.5% with PC-3 prostate; 98.5% with SK-MEL-5 melanoma. For the same molecule, the growth in the test on UACC-62 melanoma is 87.8%; with LOX IMVI melanoma, 104%; with SK-MEL-2 melanoma it was 98%; with EKVX NSCLC it was 101%; in the test with SN12C renal, 93.8%; in the test with TK-10 renal, 102%. Besides, the growth in the test with ACHN renal was 106%; in the test with CAKI-1 renal it was 91.7%; with A498 renal it was 86%; in the test with HL-60(TB) leukemia, 87.8%; in the test on CCRF-CEM leukemia it was 91.2%.
As to `Oc1ccccc1C=NCCN=Cc1ccccc1O`, the growth in the test on HT29 colon is 108%; with SNB-75 CNS, 97.6%; with SNB-19 CNS, 98%; with U251 CNS, 91.6%; in the test with PC-3 prostate, 95.1%; in the test with SK-MEL-5 melanoma it was 99.5%. The growth in the test with UACC-62 melanoma is 98.8%; with LOX IMVI melanoma, 95.6%; in the test with SK-MEL-2 melanoma it was 106%; with SN12C renal, 102%; in the test with UO-31 renal, 92.3%; in the test on TK-10 renal it was 104%. For the same molecule, the growth in the test with ACHN renal is 103%; in the test with CAKI-1 renal, 102%; with A498 renal, 77.9%; in the test on HL-60(TB) leukemia, 115%; with CCRF-CEM leukemia, 90%.
